In PubChem BioAssay AID743314 (Broad Institute, 2014):
Potency and affinity values are given separately. Results filed as inconclusive are left out. Entries that show only a call come without a potency. Active and inactive are the calls of the source.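 The calls were made as follows: active = fitted half-maximal concentration no higher than twice the top tested dose, in every repeat run; inconclusive = repeat runs disagree, poor fit, or flat partial inhibition; inactive = the rest.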

Target: Endoplasmic reticulum aminopeptidase 1 (Homo sapiens) (UniProt Q9NZ08)
Sequence (Q9NZ08 whole entry, looked up): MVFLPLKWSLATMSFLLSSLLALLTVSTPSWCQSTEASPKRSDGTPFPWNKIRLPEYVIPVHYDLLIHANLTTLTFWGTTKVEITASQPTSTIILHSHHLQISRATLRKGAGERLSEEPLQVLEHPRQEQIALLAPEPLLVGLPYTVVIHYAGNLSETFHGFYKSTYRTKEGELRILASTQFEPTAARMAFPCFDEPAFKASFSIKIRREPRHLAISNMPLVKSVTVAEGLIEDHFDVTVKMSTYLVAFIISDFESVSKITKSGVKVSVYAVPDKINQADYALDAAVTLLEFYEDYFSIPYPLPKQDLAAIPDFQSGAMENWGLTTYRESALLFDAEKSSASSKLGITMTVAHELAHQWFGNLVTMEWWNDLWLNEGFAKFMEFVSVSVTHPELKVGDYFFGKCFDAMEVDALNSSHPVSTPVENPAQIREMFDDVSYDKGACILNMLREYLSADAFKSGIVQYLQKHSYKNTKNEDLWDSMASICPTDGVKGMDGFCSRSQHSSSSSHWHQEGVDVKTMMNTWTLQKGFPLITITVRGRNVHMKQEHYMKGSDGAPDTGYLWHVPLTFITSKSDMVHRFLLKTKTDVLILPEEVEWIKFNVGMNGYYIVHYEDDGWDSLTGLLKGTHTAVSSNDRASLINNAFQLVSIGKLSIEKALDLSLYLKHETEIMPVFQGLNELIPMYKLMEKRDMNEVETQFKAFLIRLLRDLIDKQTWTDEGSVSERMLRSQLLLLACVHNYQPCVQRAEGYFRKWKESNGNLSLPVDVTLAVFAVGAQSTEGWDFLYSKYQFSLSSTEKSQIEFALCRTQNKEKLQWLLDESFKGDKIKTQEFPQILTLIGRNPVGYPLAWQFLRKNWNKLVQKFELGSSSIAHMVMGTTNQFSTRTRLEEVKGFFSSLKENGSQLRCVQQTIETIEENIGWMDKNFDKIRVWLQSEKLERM
Experiment: inhibition of human ERAP1 enzyme activity – biochemical, cherry-pick, set 2, plate reader, dose response (AID 743314)
Details: Recombinant ERAP1, Leu-AMC fluorescence, 60 min; series mostly up to 11 µM

Row | SMILES | outcome | activity change, negative = inhibition
1 | COc1ccccc1-c1cccc(-c2nc(C(=O)Nc3nccs3)cc3c2[C@@H](CCO)N(C(=O)CC2CC2)C3)c1 | inactive | 
2 | CCc1cc(=O)oc2c(CNCc3ccccc3F)c(O)c(Cl)cc12 | inactive | 
3 | CN(C)C(=O)c1cccc(-c2ccc3c(c2)[C@H]2[C@H](CCN2Cc2nccs2)[C@@H](CO)N3)c1 | inactive | 
4 | Cc1cc(Br)ccc1NC(=O)CN(C)C(=O)Cn1c(=O)cnc2ccccc21 | inactive | 
5 | COc1ccccc1CN1[C@H](CO)[C@@H](c2ccccc2)C12CN(C(=O)c1ccccn1)C2 | inactive | 
6 | C[C@@H]1CN([C@H](C)CO)C(=O)c2cccc(NC(=O)Nc3ccc(C(F)(F)F)cc3)c2O[C@H]1CN(C)C | inactive | 
7 | O=C(C[C@H]1CC[C@@H](NC(=O)Cc2ccccn2)[C@@H](CO)O1)NCCCN1CCOCC1 | inactive | 
8 | C[C@@H]1CCCCO[C@H](CN(C)S(=O)(=O)c2ccccc2)[C@H](C)CN([C@H](C)CO)C(=O)c2cc(NS(=O)(=O)c3ccc(Cl)cc3)ccc2O1 | inactive | 
9 | O=C(CC1CC1)N1[C@H](CO)[C@@H](c2ccccc2)C12CN(Cc1cc(F)ccc1F)C2 | inactive | 
10 | C[C@H](NC(=O)C[C@H]1CC[C@H]2[C@@H](COC[C@H](O)CN2C(=O)Nc2ccccc2)O1)c1ccccc1 | inactive | 
11 | COc1ccc(CN(C)C[C@H]2Oc3c(NC(=O)NC4CCCCC4)cccc3C(=O)N([C@@H](C)CO)C[C@@H]2C)cc1 | inactive | 
12 | Cc1ccc2nc3c(cc(C(=O)NCc4ccccc4)c(=N)n3CCCn3ccnc3)c(=O)n2c1 | inactive | 
13 | C[C@H]1CN([C@@H](C)CO)C(=O)c2cccc(NC(=O)Nc3ccc(C(F)(F)F)cc3)c2O[C@H]1CN(C)C | inactive | 
14 | COc1ccc(NC(=O)Nc2cccc3c2O[C@H](CN(C)Cc2ccc(C(=O)O)cc2)[C@H](C)CN([C@@H](C)CO)C3=O)cc1 | inactive | 
15 | CCc1ccccc1NC(=O)CCC(=O)N1CCN(C(C)=O)CC1 | inactive | 
16 | O=C(O)c1ccc(N2N=C(c3ccccc3)CC2c2ccccc2)cc1 (stereo not drawn) |  | -7.44% [at 2.6 µM] (inactive)
17 | COc1ccc2c3c(n(C)c2c1)[C@H](CO)N(C)CC31CN(C(=O)c2cccnc2)C1 | inactive | 
18 | O=C(O)c1cccc(NC(=O)c2ccccc2NC(=O)c2cccc([N+](=O)[O-])c2)c1 | inactive | 
19 | O=c1oc2cc(O)ccc2cc1-c1nc2ccccc2o1 | inactive | 

Row | SMILES | outcome | activity change, negative = inhibition
20 | C[C@H](CO)N1C[C@H](C)[C@H](CN(C)CC2CCCCC2)Oc2ncc(-c3ccc(F)cc3)cc2C1=O | inactive | 
21 | C[C@H](CO)N1C[C@H](C)[C@@H](CN(C)C)Oc2c(NC(=O)Nc3ccc(C(F)(F)F)cc3)cccc2C1=O | inactive | 
22 | CCOC(=O)c1nnn(CC(=O)Nc2ccccc2)c1C(=O)OCC | inactive | 
23 | COc1ccc(NC(=O)Nc2cccc3c2O[C@H](CN(C)Cc2ccc(C(=O)O)cc2)[C@H](C)CN([C@H](C)CO)C3=O)cc1 | inactive | 
24 | C[C@@H]1CCCCO[C@H](CN(C)C)[C@@H](C)CN([C@H](C)CO)C(=O)c2cc(NS(=O)(=O)c3ccc(Cl)cc3)ccc2O1 | inactive | 
25 | Cc1ccc(-c2cc(C(=O)N3CCCC3)c3ccccc3n2)s1 | inactive | 
26 | C/C=C/c1ccc([C@H]2[C@@H](CO)N(CC3CCOCC3)C23CN(S(=O)(=O)CC)C3)cc1 | inactive | 
27 | N#Cc1c(NC(=O)c2cccc(S(=O)(=O)Nc3ccc(C(=O)O)cc3)c2)sc2c1CCCC2 | inactive | 
28 | Cc1cccc(C)c1NC(=O)CSc1nnc(NC(=O)c2ccccc2C(=O)O)s1 | inactive | 
29 | O=C(NCc1ccccc1Cl)c1cc(=O)[nH]c2ccccc12 | inactive | 
30 | CCN(CC)C(=O)c1ncn(C)c1C(=O)N(CC)CC | inactive | 
31 | CN1[C@@H]2c3ccc(/C=C/c4ccccc4)c(=O)n3C[C@@H]2[C@@H](CO)[C@@H]1C(=O)N1CCCCC1 | inactive | 
32 | CCOC(=O)C1CCN(S(=O)(=O)c2ccc3c(c2)CC(=O)N3C)CC1 | inactive | 
33 | Cc1noc(C)c1NC(=O)N(C)C[C@H]1Oc2c(NC(=O)Nc3ccc(F)cc3)cccc2C(=O)N([C@H](C)CO)C[C@H]1C | inactive | 
34 | CC(=O)Oc1cc2oc(=O)cc(C)c2cc1Cl | inactive | 
35 | O=C(COC(=O)c1ccc(CO)cc1)Nc1ccc2ccccc2c1 | inactive | 
36 | COc1ccc(CN(C)C[C@@H]2OCCCC[C@H](C)Oc3ccc(NS(=O)(=O)c4cccs4)cc3C(=O)N([C@H](C)CO)C[C@H]2C)cc1 | inactive | 
37 | CC(C)C(NC(=O)CCNC(=O)c1ccc([N+](=O)[O-])cc1)c1nc2ccccc2[nH]1 (stereo not drawn) | inactive | 
38 | COc1ccc(CN(C)C[C@H]2OCCCC[C@H](C)Oc3ccc(NC(=O)Nc4ccc(F)cc4)cc3C(=O)N([C@@H](C)CO)C[C@@H]2C)cc1 | inactive | 
